KCNQ2 enhance – enhances the rat KCNQ2 potassium channel; AID 2239; CHO-K1 KCNQ2, FluxOR thallium flux fluorescence; active compounds read high; B-score at 10 µM; 310,000 tested, 0.54% active; O88943;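 active = fluorescence ratio B-score at least 3 SD of library B-scores, with initial fluorescence B-score within 3 of them, cut at about 5.3 in these data; same plate scores as AID 2156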;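 note: B-score of peak minus minimum over baseline fluorescence ratio after K+ and Tl+ stimulus; positive B-score means potentiation of KCNQ2 with more thallium influx and brighter signal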
Target sequence (O88943 whole entry, looked up): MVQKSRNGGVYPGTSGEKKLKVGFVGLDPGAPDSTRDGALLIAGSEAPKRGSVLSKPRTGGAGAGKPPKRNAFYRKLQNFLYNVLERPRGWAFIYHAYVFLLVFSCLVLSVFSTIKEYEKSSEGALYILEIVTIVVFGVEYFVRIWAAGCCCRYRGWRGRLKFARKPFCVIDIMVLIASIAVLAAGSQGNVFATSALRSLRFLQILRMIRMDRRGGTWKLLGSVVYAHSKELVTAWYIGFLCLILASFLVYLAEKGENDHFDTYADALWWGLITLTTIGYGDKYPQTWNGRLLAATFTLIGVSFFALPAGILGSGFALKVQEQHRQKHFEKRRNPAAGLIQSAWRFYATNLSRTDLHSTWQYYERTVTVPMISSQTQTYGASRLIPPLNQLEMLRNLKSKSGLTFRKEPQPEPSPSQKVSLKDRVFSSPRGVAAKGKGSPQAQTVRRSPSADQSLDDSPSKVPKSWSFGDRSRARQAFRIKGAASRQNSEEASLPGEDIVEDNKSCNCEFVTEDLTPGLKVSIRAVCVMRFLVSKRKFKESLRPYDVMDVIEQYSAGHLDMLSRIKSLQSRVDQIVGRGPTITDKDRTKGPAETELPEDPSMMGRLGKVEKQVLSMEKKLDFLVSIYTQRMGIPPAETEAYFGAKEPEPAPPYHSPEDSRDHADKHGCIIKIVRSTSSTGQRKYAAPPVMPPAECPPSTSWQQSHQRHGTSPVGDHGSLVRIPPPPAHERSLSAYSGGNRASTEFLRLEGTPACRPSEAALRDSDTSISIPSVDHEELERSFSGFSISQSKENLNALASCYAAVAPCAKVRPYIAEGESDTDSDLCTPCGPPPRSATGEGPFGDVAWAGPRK
KCNQ2 inh – KCNQ2 (rat) channel inhibition. O88943. CHO-K1 KCNQ2, FluxOR thallium flux, 20 min; active compounds read low. B-score at 10 µM. 310,000 tested, 1.1% active;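 active = fluorescence ratio B-score at most minus 3 library SDs, with starting brightness B-score within 2 library SDs, cut at about -5.5 in these data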
Numbers without * were called inactive; i = inactive; / = no result shown. Shown are actives, neighbours in structure and some others; about 1.6% of the full set was active somewhere.

SMILES	KCNQ2 enhance	KCNQ2 inh
NNC(=O)c1sccc1OCc1ccc(Cl)cc1Cl	3.78	i
CC(NC(=O)c1cc([N+](=O)[O-])cc([N+](=O)[O-])c1)C1CC2CCC1C2 (stereo not drawn)	0.13	i
CNC(=O)CSCc1cnn(-c2ccccc2)c1-n1cccc1	0.39	i
CC(NC(=O)c1ccco1)C(=O)NC(C)c1cc(F)c(Cl)cc1Cl (stereo not drawn)	1	i
Cc1ccc(N/C=C2\C(=O)C3(C)CCC2C3(C)C)cc1C (stereo not drawn)	-6.46	-6.46*
O=C(CN1C(=O)c2ccccc2C1=O)Nc1ccc(Cl)cn1	0.84	i
CCCCN(C(=O)c1cccc(-n2cccc2)c1)c1c(N)n(Cc2ccccc2)c(=O)[nH]c1=O	/	i
Cc1cc(SC#N)cc(C)c1NC(=O)CCl	6.31*	i
CCOC(=O)C1(CC2CC2)CCN(Cc2ccc(C(=O)OC)cc2)CC1	/	i
COC(=O)CSc1nnc(CNc2ccc(Cl)cc2)n1-c1ccccc1	-5.75	-5.75*
COc1ccc(/C=C/C(=O)c2ccccc2)cc1COc1ccccc1F	-7.58	-7.58*
CNC(=O)CCCCC(=O)N/N=C/c1ccc(Cl)cc1Cl	/	i
CCN=C(NCC)SC1CC(=O)N(c2cccc(OC)c2)C1=O (stereo not drawn)	-5.8	-5.8*
CCCCCOc1ccc(C(=O)NCC(=O)NCC(=O)OCC)cc1	/	i
CCCC[C@H]1C2=C3[C@@H](CC(C(=O)OC)=C[C@@H](C(=O)OC)[C@H]3C(C)(C)C2=O)n2c(=O)n(-c3ccccc3)c(=O)n21	/	i
COc1cccc(N2CC(NS(=O)(=O)c3cccnc3)CC2=O)c1 (stereo not drawn)	0.9	i
COc1ccccc1/C=C(\C#N)C(=O)c1cccn1C	/	i
CCOc1ccc(N2C(=O)S/C(=C\c3cc(OC)c(OC)c(OC)c3)C2=O)cc1	/	i
Cn1c(-c2ccc(F)cc2)cnc1NCc1ccc(C#N)cc1	/	i
CC1(C)CC(=O)C(C(C2=C(O)CC(C)(C)CC2=O)c2cccs2)C(=O)C1 (stereo not drawn)	6.17*	i
COc1cccc(-c2cc3nc(-c4ccccc4)cc(N4CCCC(O)C4)n3n2)c1 (stereo not drawn)	/	i
Cc1ccc(N2CC(C(=O)OCc3nc(N)nc(Nc4ccccc4C)n3)CC2=O)cc1 (stereo not drawn)	0.86	i
Cc1ccc(C2=NN(CCC(=O)NC3CCCC3)C(=O)CC2)cc1	0.26	i
Cc1c(CCOC(=O)c2cc([N+](=O)[O-])cc([N+](=O)[O-])c2)sc[n+]1CC(=O)c1ccccc1	0.27	i
COC(=O)c1ccc(CC(=O)c2ccc(O)cc2O)o1	-5.83	-5.83*
SMILES	KCNQ2 enhance	KCNQ2 inh
CNc1ccc(C2(O)C(=O)c3ccccc3C2=O)cc1	1.06	i
Cc1cccc(OCCCOc2cccc3cccnc23)c1C	/	i
CCSc1nnc(COc2ccccc2)n1CC	0.19	i
COc1ccccc1/C=C/C(=O)NC(=S)NCC1CCCO1 (stereo not drawn)	-7.08	-7.08*
Cc1cc(C)cc(OCC(=O)N/N=C/c2ccco2)c1	/	i
CCCN(CCC)C(=O)Cn1c(=O)c2ccccc2n2c(=S)sc(-c3ccccc3C)c12	-6.78	-6.78*
CCCCc1cc(=O)oc2cc(OC(C)C(=O)NCC3CCC(C(=O)O)CC3)c(Cl)cc12 (stereo not drawn)	0.93	i
CCOC(=O)Cc1csc(NC(=O)c2ccc3ncsc3c2)n1	/	i
CCc1cc2c(C)cc(=O)oc2cc1OC(=O)C1CCCN1C(=O)OC(C)(C)C (stereo not drawn)	-5.97	-5.97*
CCOc1ccccc1NC(=O)c1ccccc1-c1ccccc1	-5.58	-5.58*
Cc1cc(C)c(NC(=O)/C(=C/c2ccco2)c2ccccc2)c(C)c1	-5.97	-5.97*
C=CCN1C(=O)[C@@H]2Cc3c([nH]c4ccccc34)C(c3cc(OC)c(OC)c(OC)c3)N2C1=S (stereo partly drawn)	-6.12	-6.12*
Cc1nc(N2CCN(S(=O)(=O)c3ccccc3C#N)CC2)c2c(-c3cccs3)csc2n1	/	i
COc1ccccc1/C=N/NC(=O)c1cc2c(ccc3ccccc32)o1	-6.43	-6.43*
Cc1cccc(C(=O)Nc2ccc(O)c3c(=O)cc(-c4ccccc4Cl)oc23)c1	/	i
CCc1ccc(/C=C2/C(=O)N(c3ccccc3)C(=S)N2CC(=O)OC)s1	/	i
CC(C)Oc1cccc(-c2cc(C(=O)N3CCN(c4ncccn4)CC3)c3ccccc3n2)c1	-7.15	-7.15*
COc1ccc(N2CCOCC2)c(NC(=O)c2cc3ccccc3o2)c1	-7.34	-7.34*
CC(=O)/C(CN1CCCCC1)=N\O	/	i
Cn1ccc(C(=O)NC(=S)Nc2ccc([N+](=O)[O-])cc2O)n1	/	i
Cc1ccccc1NC(=O)Cc1nnc(SCC(=O)NC2CCCCC2)n1C	1.16	i
O=C(COc1ccccc1[N+](=O)[O-])Nc1ccc(N2CCN(C(=O)c3cccs3)CC2)cc1	0.56	i
COc1ccc(OC)c(NC(=O)c2csc(Cl)c2OC)c1	/	i
COc1cc(C)nc(NC(=O)NC(=O)c2ccc(C(F)(F)F)cc2)n1	0.69	i
OCCNc1nc(Nc2ccccc2)nc2ccccc12	3.08	i
SMILES	KCNQ2 enhance	KCNQ2 inh
CC(C)(c1ccccc1)c1ccc(OCC(O)CNC2CCN(Cc3ccccc3)CC2)cc1 (stereo not drawn)	-8.26	-8.26*
O=C(O)CCC(=O)NNc1nc(-c2ccccc2)c2cc(Cl)ccc2n1	/	i
Cc1cccc(C(=O)N2CCCC(N3CCN(c4cccc(Cl)c4)CC3)C2)n1 (stereo not drawn)	0.04	i
COc1ccc(CN(C)C(=O)c2cc(-c3ccccc3)nc3ccc(C)cc23)c(OC)c1OC	-5.7	-5.7*
CCCCc1c(O)cc(C)[nH]c1=O	0.01	i
CCCc1nc(SCC(=O)Nc2ccccc2)c2c(=O)n(C)c(=O)n(C)c2n1	1.51	i
Cc1ccc2nc(C)c(C(=O)NN=C3CCCCCC3)n2c1	1.71	i
Cc1cc(N2C(=O)C=CC2=O)c([N+](=O)[O-])cc1C	/	i
Cc1cc(NC(=O)COC(=O)c2ccccc2[N+](=O)[O-])no1	0.18	i
Cc1cc(C)c(NC(=O)Nc2ccccc2)c(Cl)c1	5.29*	i
C/C(Cl)=C\Cn1c(O)c(N=NC(N)=S)c2cc(Br)ccc21	9.18*	i
O=C(COC(=O)CCC(=O)c1cccs1)NCc1ccc(Cl)cc1	0.13	i
CSc1ncc(C(=O)Nc2ccccc2F)c(-c2ccccc2)n1	/	i
CC(C)Cc1ccc(CN2CCCC(NC(=O)c3nn(C)c(=O)c4ccccc34)C2)cc1 (stereo not drawn)	-7.79	-7.79*
Cc1ccccc1NC(=O)N1CCN(c2ncccn2)CC1	0.83	i
CCN(C1CCCCC1)S(=O)(=O)c1cc2c3c(c1)CCN3C(=O)CC2	/	i
CCCOc1ccc(CNC(=O)Cc2cccs2)cc1	0.85	i
CCOc1ccc(CC(=O)C2=C(N3CCOCC3)CC(C)(C)CC2=O)cc1OCC	/	i
O=S(=O)(O)c1ccc(N=Nc2ccccc2)cc1	0.12	i
Cc1nc2ccccc2n1S(=O)(=O)c1ccc(S(=O)(=O)N2CCCCCC2)cc1	/	i
CCN(CC)c1ccc(NC(=O)c2ccco2)cc1	2.38	i
O=C(NCCc1ccccc1)c1ccc(-c2ccc(F)cc2)o1	-5.84	-5.84*
